Source: PubChem BioAssay (NCI)
This is part of a sample that, as a whole, favours compounds with a hit. Of some 83,000 tested, about 20% had one in any assay.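 Cell lines were cultured in 96-well plates, exposed to a single compound concentration, and assessed for percent growth 48 hours later.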 The source made the active and inactive calls. How the source made its calls: active means growth percent below 10; inactive means the rest.

Assays:
Test in all cases: NCI-60 one-dose screen, 48 h (100 = growth as untreated, 0 = no growth, -100 = all killed)
Conditions in all cases: 10 µM unless noted
NCI-H23 lung = system: NCI-H23 lung
NCI-H226 lung = system: NCI-H226 lung
NCI-H322M lung = system: NCI-H322M lung
HOP-62 NSCLC = system: HOP-62 NSCLC
NCI-H460 lung = system: NCI-H460 lung
NCI-H522 lung = system: NCI-H522 lung
A549/ATCC NSCLC = system: A549/ATCC NSCLC
786-0 renal = system: 786-0 renal
COLO 205 colon = system: COLO 205 colon
DU-145 prostate = system: DU-145 prostate
K-562 leukemia = system: K-562 leukemia
MALME-3M melanoma = system: MALME-3M melanoma
MDA-MB-231 breast = system: MDA-MB-231 breast
RXF 393 renal = system: RXF 393 renal
SF-268 CNS = system: SF-268 CNS
SF-295 CNS = system: SF-295 CNS
SF-539 CNS = system: SF-539 CNS
UACC-257 melanoma = system: UACC-257 melanoma
M14 melanoma = system: M14 melanoma

Measured: growth

CCN(CC)Cc1cc(Nc2ccnc3ccc(OC)cc23)ccc1O
active: NCI-H522 lung -1.72% | UACC-257 melanoma -17.7%
inactive: NCI-H23 lung 56% | NCI-H226 lung 56.4% | NCI-H322M lung 38.5% | HOP-62 NSCLC 71.2% | NCI-H460 lung 20.1% | A549/ATCC NSCLC 22.5% | 786-0 renal 18.2% | COLO 205 colon 78.2% | DU-145 prostate 40.5% | K-562 leukemia 12.7% | MALME-3M melanoma 75% | MDA-MB-231 breast 58.8% | RXF 393 renal 48.9% | SF-268 CNS 53% | SF-295 CNS 79% | SF-539 CNS 64.7% | M14 melanoma 29.5%

COc1ccc([C@H]2c3[nH]c4ccccc4c3C[C@H]3C(=O)N(CCCCCCC(=O)NO)CC(=O)N23)cc1
active: NCI-H522 lung 4.51% | K-562 leukemia 6.77% | MALME-3M melanoma -4%
inactive: NCI-H23 lung 34.6% | NCI-H226 lung 76.9% | NCI-H322M lung 53.2% | HOP-62 NSCLC 42.9% | NCI-H460 lung 47% | A549/ATCC NSCLC 60% | 786-0 renal 83.6% | COLO 205 colon 22.9% | DU-145 prostate 24.2% | MDA-MB-231 breast 45.3% | RXF 393 renal 22.2% | SF-268 CNS 69.7% | SF-295 CNS 34.8% | SF-539 CNS 38.1% | UACC-257 melanoma 27.7% | M14 melanoma 22.4%

COc1cc2c(c(OC)c1O)C(=O)C(OC)C(c1ccc(O)c(O)c1)O2 (stereo unspecified)
inactive: NCI-H23 lung 24.7% | NCI-H226 lung 16.8% | NCI-H322M lung 37% | HOP-62 NSCLC 42.3% | A549/ATCC NSCLC 17.7% | 786-0 renal 17% | COLO 205 colon 88% | MALME-3M melanoma 52.2% | RXF 393 renal 17.1% | SF-268 CNS 24.6% | UACC-257 melanoma 69.1%
active: NCI-H460 lung 4.55% | NCI-H522 lung -11.9% | DU-145 prostate 5.45% | K-562 leukemia 6.8% | MDA-MB-231 breast -8.18% | SF-295 CNS -6.27% | SF-539 CNS -23% | M14 melanoma -3.36%

Clc1cccc(CNc2c3ccccc3nc3ccccc23)c1
inactive: NCI-H23 lung 32% | NCI-H226 lung 48% | NCI-H322M lung 31.3% | HOP-62 NSCLC 45.5% | NCI-H460 lung 14.2% | NCI-H522 lung 41.7% | A549/ATCC NSCLC 27.9% | 786-0 renal 25.2% | DU-145 prostate 31.6% | MALME-3M melanoma 45% | MDA-MB-231 breast 29.4% | RXF 393 renal 19% | SF-268 CNS 60.6% | SF-295 CNS 20.8% | UACC-257 melanoma 45.4% | M14 melanoma 35.5%
active: COLO 205 colon 0.537% | K-562 leukemia 5.03% | SF-539 CNS 9.28%

CCN(CC)CCNC(=O)n1cc(-c2ccncc2)c(-c2cc(Cl)cc(OC)c2)n1
inactive: NCI-H23 lung 80.1% | NCI-H226 lung 38.7% | NCI-H322M lung 114% | HOP-62 NSCLC 35.9% | NCI-H460 lung 97.9% | NCI-H522 lung 92.3% | A549/ATCC NSCLC 49.5% | 786-0 renal 71.5% | COLO 205 colon 46.2% | DU-145 prostate 81.3% | K-562 leukemia 66.7% | MALME-3M melanoma 111% | MDA-MB-231 breast 82.8% | RXF 393 renal 61.8% | SF-268 CNS 73.9% | SF-295 CNS 80.3% | SF-539 CNS 44% | UACC-257 melanoma 89.4% | M14 melanoma 108%

CC(=O)CC(c1ccc([N+](=O)[O-])cc1)c1c(O)c2ccccc2oc1=O (stereo unspecified)
inactive: NCI-H23 lung 106% | NCI-H226 lung 93.9% | NCI-H322M lung 98.7% | HOP-62 NSCLC 102% | NCI-H460 lung 104% | NCI-H522 lung 97.3% | A549/ATCC NSCLC 95.7% | 786-0 renal 95.4% | COLO 205 colon 112% | DU-145 prostate 106% | K-562 leukemia 104% | MALME-3M melanoma 98.3% | MDA-MB-231 breast 95.9% | RXF 393 renal 108% | SF-268 CNS 99% | SF-295 CNS 104% | SF-539 CNS 97.1% | UACC-257 melanoma 120% | M14 melanoma 102%

O=C(/C=C/c1ccccc1)c1c[nH]c2ccccc2c1=O
inactive: HOP-62 NSCLC 23.6% | K-562 leukemia 11.1% | MALME-3M melanoma 43.6% | RXF 393 renal 18.1% | UACC-257 melanoma 58.9%
active: NCI-H23 lung 9.55% | NCI-H226 lung 8.22% | NCI-H322M lung -7.62% | NCI-H460 lung -32.8% | NCI-H522 lung 0.426% | A549/ATCC NSCLC 3.17% | 786-0 renal 4.48% | COLO 205 colon 0.617% | DU-145 prostate 7.22% | MDA-MB-231 breast -1.53% | SF-268 CNS -14.1% | SF-295 CNS -51.7% | SF-539 CNS -24.5% | M14 melanoma -24%

Oc1c(C(Nc2ccccc2Br)c2ccccc2)ccc2cccnc12 (stereo unspecified)
active: NCI-H460 lung 5.78% | NCI-H522 lung -1.78% | 786-0 renal 6.91% | M14 melanoma -14.2%
inactive: NCI-H23 lung 22.2% | NCI-H226 lung 35% | NCI-H322M lung 24.5% | HOP-62 NSCLC 19.6% | A549/ATCC NSCLC 22.6% | COLO 205 colon 32.4% | DU-145 prostate 28.8% | K-562 leukemia 11.4% | MALME-3M melanoma 28.1% | MDA-MB-231 breast 37.7% | RXF 393 renal 37.6% | SF-268 CNS 18.5% | SF-295 CNS 13.6% | SF-539 CNS 19.9% | UACC-257 melanoma 14.5%

Cc1ccc(Nc2cc(Cl)c([N+](=O)[O-])cc2[N+](=O)[O-])cc1
active: NCI-H522 lung -41.7% | COLO 205 colon -31.2% | RXF 393 renal -41.2%
inactive: NCI-H23 lung 63.8% | NCI-H226 lung 25.9% | NCI-H322M lung 86.7% | HOP-62 NSCLC 62.8% | NCI-H460 lung 52.7% | A549/ATCC NSCLC 76.7% | 786-0 renal 23.5% | DU-145 prostate 46.7% | K-562 leukemia 13.3% | MALME-3M melanoma 70.4% | MDA-MB-231 breast 18.3% | SF-268 CNS 27.7% | SF-295 CNS 99.4% | SF-539 CNS 21.7% | UACC-257 melanoma 73.6% | M14 melanoma 34.7%
